Experimental data from the supplement of paper PMC4709259.
± gives the standard deviation.

These compounds were tested on Jurkat (assay: cell count relative to DMSO control (fraction of control); higher = more cells (less growth inhibition)). Conditions: 48 h.
COc1cc(C)c(/C=C/C(C)=C/C=C/C(C)=C/C(=O)O)c(C)c1C [Acitretin] (concentration: 25 µM) was tested, and the cell count was 0.625 ± 0.11. Compound Nc1nc(F)nc2c1ncn2[C@@H]1O[C@H](COP(=O)(O)O)[C@@H](O)[C@@H]1O [Fludarabine Phosphate] (concentration: 2.5 µM) has a cell count of 0.378 ± 0.024. Compound CC=CC(=O)N(CC)c1ccccc1C [Crotamiton] (concentration: 25 µM) has a cell count of 0.809 ± 0.17. With C[C@H]1O[C@H](O[C@H]2[C@H](O)[C@@H](O)[C@@H](O[C@@H]([C@H](O)[C@@H](O)C=O)[C@H](O)CO)O[C@@H]2CO)[C@H](O)[C@@H](O)[C@@H]1N[C@H]1C=C(CO)[C@@H](O)[C@H](O)[C@H]1O [Acarbose] (concentration: 25 µM) the cell count was 0.877 ± 0.15. CO/N=C(\C(=O)N[C@@H]1C(=O)N2C(C(=O)O)=C(CSc3nc(=O)c(=O)[nH]n3C)CS[C@H]12)c1csc(N)n1 [Ceftriaxone·Na] (concentration: 25 µM) showed a cell count of 1.06 ± 0.073. For CC=CC1=C(C(=O)O)N2C(=O)[C@@H](NC(=O)[C@H](N)c3ccc(O)cc3)[C@H]2SC1 [Cefprozil] (concentration: 25 µM), the cell count was 1.06 ± 0.035. Compound CC(C)Cn1cnc2c(N)nc3ccccc3c21 [Imiquimod] (concentration: 25 µM) has a cell count of 0.44 ± 0.15. With CCC(C)n1ncn(-c2ccc(N3CCN(c4ccc(OCC5COC(Cn6cncn6)(c6ccc(Cl)cc6Cl)O5)cc4)CC3)cc2)c1=O (stereo not drawn) [Itraconazole] (concentration: 25 µM) the cell count was 0.323 ± 0.026.
